# Tgondii IFNg: blocks Toxoplasma gondii growth in the presence of IFN-gamma | Toxoplasma gondii growth in IFN-gamma-treated host cells; stronger effect = lower value | activity change, negative = inhibition, % (no concentration beside the values) | 3.8% of 69,000 active | AID 1259416; in the data active = activity change below about -70%, passing the limit was not always enough;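 also: host cells are HeLa cells infected with Toxoplasma gondii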
# An asterisk follows results filed as active; i = inactive; ! = a repeat was not active. This is one part of a sample in which hits are shown more often than they occur.
SMILES,Tgondii IFNg
Cc1nc2c(c(=O)[nH]1)CCN(Cc1cccn1Cc1ccccc1F)C2,15.2
Cc1ccc(NC(=O)Cn2c(=O)cc(C(=O)N3CCOCC3)c3ccccc32)cc1,6.9
COc1cc([C@@H]2[C@H]3CO[C@@]4(O)C(=O)[C@@H]2C=C([C@H]2Oc5cc(O)cc(O)c5C(=O)[C@@H]2O)[C@@H]34)ccc1O,4.2
O=C1c2cccc(O)c2C(=O)c2c(O)cc(CO)cc21,-62.4
CCn1c(CN2C[C@@H]3CC[C@@](O)(c4cnc(OC)nc4OC)[C@@H]3C2)nc2ccccc21,-85.1*
O=C(O)CNc1nc(C(F)(F)F)nc2ccccc12,53.7
CCc1c(C)nc2cc(-c3cc(C)on3)nn2c1N1CCN(Cc2ccccn2)CC1,-85.2*
O=C(CN1C(=O)CC(c2ccccc2)CC1=O)NCCS(=O)(=O)N1CCCCC1,19.7
CC(C)c1ccc(CNC(=O)CSc2cccc3cccnc23)cc1,11.1
O=C1c2cccc3cccc(c23)C(=O)N1Cc1ccco1,-26.8
COC1C2CCC1N(S(=O)(=O)c1cccs1)C2 (stereo unspecified),-76.6*
CN(C)C(=O)COCc1nnc2n1CCN(Cc1ccsc1)C2,-2.3
CCCNC(=O)c1cc2c(c(-c3cccc(-c4cc5ccccc5o4)c3)n1)[C@H](CCO)N(C(=O)NC(C)C)C2,-71.2*
Cc1c(Cl)c(C(=O)N2CCCC3(CC2)CN(C)C(=O)O3)nn1C (stereo unspecified),5.9
Cc1c(C)c(C)c(C(=O)CCc2cccc(NC(=O)C3CCC3)c2)c(C)c1C,-91.6*
N#C/C(=C/c1ccc(O)c(O)c1)C(=O)NCc1ccccc1,-2.8
Cc1ccc(C2c3[nH]c4ccccc4c3CCN2C(=O)c2ccccc2F)cc1 (stereo unspecified),-130.5*
Cc1cccc(-c2noc(CN(C)Cc3cc4n(n3)CCNC4)n2)c1,27.8
N#Cc1c(NC(=O)C2CC(=O)OC23CCCCC3)sc2c1CCCCC2 (stereo unspecified),-91.5*
CCC(=O)NCc1ccccc1-c1ccccc1CO,-38.6
CCCCCN1CC2CN(S(=O)(=O)c3ccccc3)CC21 (stereo unspecified),2.0
CCOc1c(Cl)cc(Cl)cc1CNCC1CCCO1 (stereo unspecified),42.5
CO[C@H]1CN(C)C(=O)c2cc(NS(=O)(=O)c3cccc(Cl)c3)ccc2OC[C@@H](C)NC[C@H]1C,-60.8
O=C(CN1C(=O)CCc2cc(S(=O)(=O)N3CCCCC3)ccc21)NC1CCCc2ccccc21 (stereo unspecified),-13.5
COc1c(CN2CCC3(CC2)NC(=O)N(Cc2ccccc2)C3=O)c(C)nn1C,7.7
SMILES,Tgondii IFNg
O=C(Nc1nnc(C2CCCCC2)s1)c1cn2cc(Cl)ccc2n1,12.0
c1ccc(CCNc2nc(-c3nnc(-c4ccccc4)o3)nc3ccccc23)cc1,-64.2
C[C@@H](NC(=O)C[C@H]1CC[C@@H]2[C@H](COc3ccc(NS(=O)(=O)c4ccc(Cl)cc4)cc3C(=O)N2C)O1)c1ccccc1,-8.7
CN(C)CCN1C(=O)c2cccc3cc(N)cc(c23)C1=O,-77.1*
C[C@@H]1CN([C@@H](C)CO)C(=O)c2cc(/C=C/c3ccccc3)cnc2O[C@@H]1CN(C)S(=O)(=O)c1ccccc1F,-7.4
Cc1nc(N)nc(C)c1CCC(=O)Nc1ccc2c(c1)CN(Cc1ccccc1)C2,-1.3
O=c1[nH]cnc2c1ncn2[C@H]1CC[C@@H](CO)O1,8.7
CN(C)CC(=O)N1C[C@H](Oc2cccnc2)[C@@H]2OCCC[C@@H]21,288.1
O=C(CC1N=C2c3ccccc3N=C(SCc3ccccc3F)N2C1=O)NCc1ccccc1 (stereo unspecified),-18.5
O=C(Nc1cc(C(F)(F)F)cc(C(F)(F)F)c1)c1cc(Cl)ccc1O,-80.5*
CCn1cc(CN2CCN(C(=O)c3cc4c(F)cccc4[nH]3)CC2)c(C)n1,-107.9*
CCOc1cccc(C2c3[nH]c4ccccc4c3CCN2C(=O)c2cccs2)c1 (stereo unspecified),i
Cc1cc(=O)c2cc(Cl)ccc2s1,58.7
CC(C)CNC(=O)c1nc2c(s1)CCN(C(=O)NCc1ccccc1)CC2,-84.0*
Cc1oc(C2CCN(S(=O)(=O)c3cccc(F)c3)CC2)nc1C(=O)N1CCCC1,12.7
COCC1CCC2(CCN(C(=O)C3CC=CC3)CC2)N1C (stereo unspecified),-2.6
Cc1cc(NC(=O)CCC2CCCCC2)n(-c2ncnc3c2cnn3-c2ccc(F)cc2)n1,-4.7
CCOC(=O)N1c2ccc(C(C)C)cc2C=CC1C#N (stereo unspecified),204.1
Cc1cc(C)n(Cc2ccc(C(=O)N(C)C(C)c3ccccn3)cc2)n1 (stereo unspecified),-41.1
CCc1ccc(S(=O)(=O)N2CCC3(CC2)Nc2cc(F)ccc2-n2cccc23)cc1,-52.9
O=C(NCc1cn2c(n1)CN(Cc1cccc(F)c1)CC2)C1CCC1,-2.3
CCc1oc2c(-n3cnnc3)cccc2c1C,-10.0
O=C(C(c1ccc(Cl)cc1)N1CCOCC1)N1CCN(Cc2ccccn2)CC1 (stereo unspecified),13.4
COc1cccc(NC(=O)N2CCc3nc(-c4ccc(C)cc4)sc3C2)c1,-121.2*
O=C(O)Cn1nnc(-c2ccccc2)n1,4.7
SMILES,Tgondii IFNg
CC(C)COC(=O)c1nc(Cl)c(Cl)c(N)c1Cl,-95.8*
c1ccc(-c2ccc(-c3cnc(-c4ccncc4)s3)cc2)cc1,50.6
COc1ccc(S(=O)(=O)Nc2ccc3c(c2)C(=O)N([C@H](C)CO)C[C@H](C)[C@H](CN(C)S(=O)(=O)c2ccc(Cl)cc2)OCCCC[C@@H](C)O3)cc1,-37.6
CC1N(CCN(C)C)C(=O)COC12CCN(Cc1cnn(C)c1)CC2 (stereo unspecified),4.0
CCCC(=O)Nc1ccc(-c2nc(-c3cc(C)ccc3C)co2)cc1,9.4
Cn1cc(CN(Cc2ccc(S(C)(=O)=O)cc2)C2CC2)cn1,0.8
COc1ccc(S(=O)(=O)Nc2ccc3c(c2)C(=O)N([C@@H](C)CO)C[C@@H](C)[C@H](CN(C)C(=O)Nc2c(C)noc2C)OCCCC[C@H](C)O3)cc1,-1.8
COc1ccc(C(=O)Nc2ccc3c(c2)nc(C(F)(F)F)n3C)cn1,20.3
N/C(Cc1ccc(Cl)cc1Cl)=N\OC(=O)c1ccc(Br)o1,-85.8*
COCC1c2nnn(C)c2CCN1C(=O)Cc1cccc(F)c1 (stereo unspecified),3.8
Cc1nccn1-c1ccccc1CNC(=O)[C@@H](O)c1ccccc1,-3.7
O=C(Nc1nc2c(s1)CCCCCC2)C1CC(=O)N(Cc2ccncc2)C1 (stereo unspecified),-17.1
O=C(Nc1ccccc1)N(Cc1ccc(Cl)cc1)Cc1nc2ccccc2c(=O)[nH]1,-46.4
Cn1c(CNC(=O)C2CCC2)nc2c1CN(S(=O)(=O)c1ccc(F)cc1)CC2,-16.4
CCc1noc(CN(CC)C(=O)Cc2cnc3c(C)cccn23)n1,3.1
Cc1cc(NS(=O)(=O)c2ccc(NS(=O)(=O)c3ccc(F)cc3)cc2)no1,-31.5
C[C@@H]1CCCCO[C@H](CN(C)S(=O)(=O)c2ccc(Cl)cc2)[C@@H](C)CN([C@H](C)CO)C(=O)c2cc(NC(=O)Nc3ccc(C(F)(F)F)cc3)ccc2O1,45.1
CCOc1ccc(-c2nc(Cn3nnc(C(=O)Nc4cc(C)ccc4C)c3C)c(C)o2)cc1,34.1
Cc1nc2cc(-c3ccccc3)sc2c(=O)n1N,-107.1*
CC1=C(C(=O)N(C)Cc2ccc3nsnc3c2)C(C)NC(=O)N1 (stereo unspecified),-31.0
COC(=O)Nc1nc2ccc(-c3n[nH]c(=O)c4ccccc34)cc2[nH]1,-102.5*
COc1ccc(NC(=O)c2c(O)c3cccnc3n(-c3ccccc3)c2=O)cc1,-0.8
O=C(c1ccc2c(c1)OCO2)N1Cc2cnn(CCO)c2C1,3.9
COCCN1C(=O)CCc2cc(NS(=O)(=O)c3ccc(C)c(F)c3)ccc21,-5.9
Cc1ccsc1[C@@H]1CCN(C(=O)c2nc3c(s2)CCCC3)C[C@H]1O,-11.8
CCCSCCCNc1nc(-c2nnc(-c3ccc(C)cc3)o2)nc2ccccc12,-25.6
COc1ccc(C(=O)CSc2nc(Cc3cccs3)nc3ccccc23)cc1,11.3
CCOc1ccccc1-c1nc(Cn2ccn3nc(-c4ccccc4OC)cc3c2=O)c(C)o1,i

# Assay outcomes: PubChem, Broad Institute
